Measurements taken from PubChem BioAssay (NCI).
About 83,000 compounds went through this panel and 20% of them were active in at least one assay; those are over-represented in the sample as a whole.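 Treatment: one concentration, 48 hours, 96-well format. Scoring: percent growth, with anything below 10 considered active.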 Values without a mark were called inactive. Active and inactive are the calls of the source.

Legend:
Assay in all cases: NCI-60 one-dose screen, 48 h (100 = growth as untreated, 0 = no growth, -100 = all killed)
Conditions in all cases: 10 µM unless noted
[1] = test system: SK-MEL-2 melanoma
[2] = test system: EKVX NSCLC
[3] = test system: SN12C renal
[4] = test system: UO-31 renal
[5] = test system: TK-10 renal
[6] = test system: ACHN renal
[7] = test system: CAKI-1 renal
[8] = test system: A498 renal
[9] = test system: CCRF-CEM leukemia
[10] = test system: MOLT-4 leukemia

Compound	growth [1] [%]	growth [2] [%]	growth [3]	growth [4]	growth [5]	growth [6]	growth [7]	growth [8]	growth [9]	growth [10]
Clc1ccc2[nH]cc(-c3nn4cc(-c5ccncc5)nc4s3)c2c1	79	56.5	33.9%	39.6%	125%	30.3%	54.5%	90.8%	75.2%	81.8%
C#CCOc1ccc(-c2csc(NC(=O)C=C)n2)cc1NS(=O)(=O)c1cccc2c(N(C)C)cccc12	69.4	66.1	31.2%	21.9%	63%	9.85% (active)	36.2%	79.8%	3.87% (active)	1.79% (active)
CCCc1cc2cc(-n3nc(CC)c4c3CC(C)(C)CC4=O)cc(NC3CCC(O)CC3)c2c(=O)[nH]1 (centres undefined)	53.1	52.4	7.81% (active)	14.1%	0.71% (active)	8.86% (active)	19.6%	37%	21.8%	15.3%
O=C1C(N2CCN(c3ccccc3)CC2)=C(Cl)C(=O)c2ncccc21	97.1	101	58.2%	14.9%	123%	-3.31% (active)	39.9%	104%	6.08% (active)	9.67% (active)
CCOC(=O)c1cnc2c(-c3ccc(Cl)c(Cl)c3)cnn2c1	83.9	81.3	95.7%	80.2%	117%	104%	67.2%	82.8%	68.4%	62.3%
Cc1cc(=O)oc2cc(OCCCOc3ccc(/C=C/C(=O)Nc4ccc(Br)cc4)cc3)ccc12	91.1	91.6	89.9%	82.3%	78.9%	46.7%	104%	82.9%	83.6%	96.4%
Cc1ccc2c(n1)C(=O)C(Cl)=C(Nc1ccccc1C(=O)OC(C)(C)C)C2=O	93.6	28	52.6%	-62.7% (active)	-84.6% (active)	-73.6% (active)	-92.4% (active)	92.3%	-27.1% (active)	-32.6% (active)
CCN1CCN(c2ccc(NC(=O)Nc3ccc4c(ccn4-c4ccnc(C(=O)NC)c4)c3)cc2C(F)(F)F)CC1	94.8	86.3	90.8%	71%	113%	74.7%	79.3%	81.1%	7.75% (active)	10.9%
COC(=O)c1cccc(NC2=CC(=O)C(C)=C(C)C2=O)c1	101	100	93.3%	94.5%	133%	100%	86.5%	78.7%	52.8%	40%
CCCCN1C(=O)/C(=c2\sc3n(c2=O)C2C(NN=3)N(CC)C(=O)N2CC)c2cccc(C)c21 (centres undefined)	97.6	46.6	62%	54.7%	82.9%	47.2%	35.3%	5.04% (active)	18.7%	45.1%
CC1(C)CC[C@]23CC[C@]4(C)[C@H](CC[C@@H]5[C@@]6(C)CC[C@H](NCO)C(C)(C)[C@@H]6CC[C@]54C)[C@H]2[C@H]1OC3	97.2	93.9	43.3%	73.9%	122%	26.4%	29.3%	106%	36.5%	15%
CC1(C)CC[C@]2(C(=O)O)CC[C@]3(C)C(=CC[C@@H]4[C@@]5(C)CC[C@H](NOCCCN)C(C)(C)[C@@H]5CC[C@]43C)[C@@H]2C1	93.3	83.9	83.5%	71.4%	122%	97.8%	93.7%	110%	66.4%	75.3%
C#CCOc1ccccc1/C=N/Nc1nc(-c2ccc(Cl)cc2)cs1	102	77.5	93.8%	75.9%	145%	95.3%	92%	81.4%	96.6%	90.8%
C=CCSC1=NC2C(N(CC)C(=O)N2CC)N1/N=C/C=C/c1ccccc1OC (centres undefined)	98.7	83.7	97.5%	68.3%	122%	74.7%	49.5%	55.1%	63.5%	70.6%
COc1cc(NC(=O)Nc2cccc(-c3cc(=O)c4c(OC)c(OC)c(OC)cc4o3)c2)cc(OC)c1OC	49.3	62.2	38.5%	24.7%	64.9%	56.1%	35.4%	19.1%	35.4%	32.1%
Nc1ncc(-c2ccc3ncnc(NCc4ccccc4)c3c2)cn1	71	23.5	29.5%	15.1%	-7.11% (active)	25.2%	17.4%	22.4%	42.3%	17.7%
O=C(CSc1nc2ccccc2c(=O)n1-c1ccccc1)N/N=C/c1ccc(Oc2ccc(Cl)cc2)cc1	86.9	59	26.9%	81.2%	104%	74.5%	59.2%	65.7%	50.4%	58.7%
CC(O)c1cccc(/C(N)=N/C(N)=N/c2nc3ccccc3s2)c1 (centres undefined)	107	91.9	86.9%	89.2%	133%	86.6%	101%	90.7%	–	83.9%
